ATXN2 expr inh – ATXN2 expression inhibition | 360,000 tested, 0.72% active | Potency, µM (highest dose often 57 µM), most hits filed as inhibitors | HEK-293 ATXN2-luciferase reporter, luminescence, 24 h | AID 1745845; further: nearly all actives have a fitted effect of over 55% in size
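ATXN2-luciferase reporter cells (luciferase flanked by upstream and downstream ATXN2 gene portions) were treated 24 h at 37 °C with compounds at up to 57 uM. SteadyGlo luminescence gave expression; GF-AFC fluorescence gave viability.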
ATXN viability – cell viability loss in ATXN counter-screen; S2 cells (HEK-293 line with an ATXN2-luciferase reporter) viability, CellTiter-Fluor protease fluorescence, 24 h; Potency, µM (highest dose often 56.7 µM), usual class: cytotoxic; 400,000 tested, 0.49% active; further: nearly all actives have a fitted effect of over 40% in size
Nrf2 block – blocks Nrf2 signaling; A549 ARE-Fluc reporter, luciferase luminescence, 18-24 h; Potency, µM (titrated, usually from 46 µM), actives largely listed as inhibitors; 360,000 tested, 2.1% active; further: nearly all actives have a fitted effect of over 60% in size
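Reporter: ARE-Fluc in A549. Exposure: 18-24 h, 37 °C, 5% CO2, 5% FBS OPTI-MEM. Readouts: fluorescent cytotoxicity (CellTiter-Fluor), then luminescent Nrf2 signal after BugLite.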
A549 tox – kills or reduces viability of A549 cells in Nrf2 counter-screen | A549 ARE-Fluc cells, CellTiter-Fluor viability, 18-24 h | Potency, µM (series often up to 46 µM), usual class: inhibitors | 390,000 tested, 0.16% active | AID 504648
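A549 ARE-Fluc cells in 5% FBS OPTI-MEM, 5000 cells/well, rested 2 h then exposed to compounds in concentration-response for 18-24 h at 37 °C. Viability by CellTiter-Fluor fluorescence (Ex 405/Em 525) after 30 min; luciferase luminescence (BugLite, 15 min, RT) read afterwards.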
Nrf2 ARE act – activates Nrf2 signaling; 410,000 tested, 0.31% active; Potency, µM (doses to about 46.1 µM), actives largely listed as activators; AREc32 ARE-luciferase reporter (MCF7-derived line), luminescence, 24 h; further: nearly all actives have a fitted effect of over 65% in size
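Luciferase luminescence (Steady-Glo, 30 min at room temperature) served as the read-out of ARE activation in AREc32 cells treated with compounds for 24 hr at 37 deg C.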
Large screens that a line does not name were inactive. A selection: hits, their analogues and other compounds. The true share with any hit is near 2.9%. The call rests on the fitted dose curve; in most records, active means well fitted curve in the direction sought with a large enough effect; inconclusive means small, poorly fitted or top-dose-only effect, or another doubt; inactive means no such curve, though single readings can be large; an effect the other way counts as inactive or inconclusive.

Cc1cc(=O)n2nc(-c3ccccc3)sc2c1C#N	Nrf2 ARE act 2.2µM
COc1c(/C=N/Nc2nc(N3CCCCC3)nc(N3CCCCC3)n2)cccc1[N+](=O)[O-]	Nrf2 block inconclusive
COc1cc(F)c(S(=O)(=O)N2CCCN(S(=O)(=O)c3ccc4c(c3)OCCO4)CC2)c(F)c1	Nrf2 block inconclusive (no result: ATXN2 expr inh, ATXN viability, Nrf2 ARE act)
Cc1ccc(C)c(N2CCN(C(=O)c3ccc(CS(=O)Cc4cccc(Cl)c4)o3)CC2)c1 (stereo unspecified)	Nrf2 block 18µM
Cc1nn2c(=O)cc(COC(=O)COc3ccc(F)cc3)nc2s1	none
CC1Cc2cc(S(=O)(=O)NCc3ccccc3)ccc2N1C(=O)C1CC1 (stereo unspecified)	Nrf2 block inconclusive
N#Cc1nc(-c2ccco2)oc1N1CCOCC1	Nrf2 ARE act 12.6µM (no result: Nrf2 block)
COc1ccccc1N(/N=C1\Sc2ccccc2C1=O)C(C)=O	Nrf2 ARE act 14µM (no result: ATXN2 expr inh)
CCn1c(/C=C/c2c[nH]c3ccccc23)nc2ccccc2c1=O	Nrf2 block inconclusive (no result: ATXN viability)
CC[C@@H](C)[C@H](CNC)NC[C@@H](Cc1cccc2ccccc12)NCCc1cccc(C(F)(F)F)c1	ATXN viability 35µM
Cc1sc2ncnc(N3CCC(C(=O)N(C)CC(=O)Nc4cccc(F)c4)CC3)c2c1C	none (no result: ATXN2 expr inh, Nrf2 block, A549 tox)
CCOC(=O)c1cccc(NC(=O)c2ccc3nc(Cc4ccccc4)oc3c2)c1	ATXN2 expr inh inconclusive, ATXN viability 0.79µM (no result: Nrf2 block)
O=C(O)c1ccc(Nc2ccc([N+](=O)[O-])c3nonc23)cc1	ATXN viability inconclusive, A549 tox inconclusive
O=S(=O)(Cc1cc(Cl)nc(-c2ccccc2)n1)c1ccccc1	ATXN2 expr inh 32µM, ATXN viability inconclusive, Nrf2 block inconclusive
Oc1cc(-c2cccs2)cc2c1OCCN(Cc1cn[nH]c1-c1ccc(Cl)cc1)C2	none (no result: ATXN2 expr inh, Nrf2 block, A549 tox, Nrf2 ARE act)
CC1CCc2c(sc(NC(=O)CSc3ncn[nH]3)c2C#N)C1 (stereo unspecified)	ATXN2 expr inh 0.34µM, Nrf2 block 7.3µM
COc1cc(=O)n2c(c1C(=O)NC(C)c1ccco1)CCN(Cc1ccc3nsnc3c1)CC2 (stereo unspecified)	none (no result: ATXN2 expr inh, Nrf2 block, A549 tox, Nrf2 ARE act)
Fc1ccc(N2CCN(c3ncnc4c3nnn4Cc3ccccc3Cl)CC2)cc1	Nrf2 block 13µM
Cc1cc(C)n(-c2cccc(C(=O)NCC3Cc4cccc(-c5ccccn5)c4O3)c2)n1 (stereo unspecified)	none (no result: ATXN2 expr inh, Nrf2 block, A549 tox, Nrf2 ARE act)
CCCCOC(=O)c1cccc(NC(=O)/C=C/c2ccccc2Cl)c1	Nrf2 block 21µM (no result: ATXN2 expr inh, ATXN viability)
Cc1cn(C)c(CC(=O)NCc2ccccc2Cl)c1C(=O)O	none (no result: Nrf2 block)
CCC(=O)N1N=C(c2cccs2)CC1c1ccc(OC)cc1 (stereo unspecified)	none (no result: ATXN2 expr inh)
O=[N+]([O-])c1ccc(Oc2ccc(Oc3ccc(C(F)(F)F)cn3)cc2)nc1	Nrf2 block 16µM (no result: ATXN2 expr inh)
COc1ccc(S(=O)(=O)N2CCCC(C(=O)Nc3cccnc3)C2)cc1Cl (stereo unspecified)	Nrf2 block 16.4µM
CCCCn1c(CCl)nc2cc(S(=O)(=O)N3CCOCC3)ccc21	ATXN2 expr inh inconclusive, ATXN viability inconclusive
OCCN(Cc1ccccn1)Cc1ccccn1	none (no result: Nrf2 block, A549 tox)
COc1ccc(N(C(=O)c2cnccn2)C(C(=O)NC2CCCCC2)c2ccc(Cl)cc2)cc1 (stereo unspecified)	none
COc1ccc(C2c3[nH]c4ccc(OC)cc4c3CCN2C(=O)Nc2ccccc2)cc1 (stereo unspecified)	ATXN viability inconclusive, Nrf2 block 14.6µM, A549 tox inconclusive
CC#CC[N+](C)(C)CCCCCCCCCCCC	ATXN2 expr inh 25.1µM, ATXN viability inconclusive, Nrf2 block inconclusive
CCOc1cc(/C=C2\SC(=O)N(CC(=O)Nc3ccccc3F)C2=O)cc([N+](=O)[O-])c1O	ATXN viability inconclusive, Nrf2 block 18µM, A549 tox inconclusive
CC(=O)N1CCCc2cc(S(=O)(=O)N3CCCC(C(=O)NCc4ccc(C)cc4)C3)ccc21 (stereo unspecified)	Nrf2 block 5.8µM
O=C(O)c1cccc(Nc2ccc([N+](=O)[O-])c3nonc23)c1	ATXN viability 16µM, A549 tox inconclusive

Screens: PubChem, National Center for Advancing Translational Sciences (NCATS)
